Experimental findings from PubChem BioAssay (NCATS) are described below.

Molecules are shown by their SMILES. “And” between values parts separate entries of the source, which are not always exact repeats. Equal values may be shown once. Records with an inconclusive call do not appear. Where a structure was tested more than once in an assay, its records may differ in their call. The source made the active and inactive calls. Unless noted, the call rests on the fitted dose curve; in most records, active means well fitted curve in the direction sought with a large enough effect; inconclusive means small, poorly fitted or top-dose-only effect, or another doubt; inactive means no such curve, though single readings can be large; an effect the other way counts as inactive or inconclusive.

Assay [1] is described as follows: Cell Viability - SK-N-SH (AID 435; calls by dose curve;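 further: potency means the concentration at half of the fitted maximal effect; compound exposure lasted 40 h at 37 °C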). The following applies: SK-N-SH neuroblastoma cell viability qHTS. The gist of the method:
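Human neuroblastoma line, 40 h exposure at 37 °C, ATP quantified via luciferase luminescence; DMSO and 100 uM tamoxifen define 0 and 100% inhibition for AC50 fitting.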
For orientation: qHTS replaces the single test concentration by a dilution series.

A short description of assay [2]: Cellular Toxicity (caspase-3) Jurkat (AID 655).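 Further: cells exposed to compound for 16 h at 37 °C before reading.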 The settings on record: Jurkat caspase-3 activation, luminescence, DMSO = 0%, tamoxifen = 100%; at 92.2 µM (top of the series). The gist of the method: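 qHTS in human Jurkat T-cell leukemia line: 16 hr compound treatment at 37 °C, caspase-3/7 activity measured by Caspase-Glo luminescence. AC50 derived from Hill equation.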

Assay [3] can be described thus: Cellular Toxicity (caspase-3) SK-N-SH (AID 661). The following applies: SK-N-SH caspase-3 activation, qHTS, DMSO as zero, staurosporine as full; series mostly up to 91.7 µM. The procedure, abridged:
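Human SK-N-SH neuroblastoma cells, 1500/well, were exposed to compounds for 16 hours at 37 °C. Caspase-Glo 3/7 luminescence was normalized to DMSO (basal) and 10 uM staurosporine (100%), and AC50 came from a Hill fit.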

Assay [4] can be described thus: MultiTox-Fluor Cytotoxicity Assay - LYMP1-001 - Dead Cells (AID 946).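 Further: 0% = DMSO and 100% = tetraoctylammonium bromide.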 The settings on record: LYMP1-001 lymphoblastoid cells, dead-cell protease fluorescence; series mostly up to 92.2 µM. The gist of the method: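 Seed 2500 LYMP1-001 cells/well, incubate 5 hr at 37 C; add compound, 16 hr at 37 C; add MultiTox-Fluor reagent, 60 min RT; read dead-cell fluorescence Ex/Em=485/520. Normalize to DMSO and 15 uM tetraoctylammonium bromide.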

In assay [5] the target is Bile acid receptor (Homo sapiens) (UniProt Q96RI1). In words: qHTS assay for small molecule antagonists of farnesoid X receptor signaling (AID 588526; calls by dose curve; further: on the % scale 0 is the no-effect control and ±100 the full control effect). The following applies: HEK293T FXR-UAS-bla, beta-lactamase ratio, antagonist mode; series mostly up to 76.7 µM. The procedure, abridged: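 Concentration-response titrations were fitted to the Hill equation for half-maximal inhibition and maximal response, with data normalised to 50 uM chenodeoxycholic acid and DMSO control wells. Cells: FXR-UAS-bla HEK293T, dialyzed FBS.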

Assay [6] is described as follows: qHTS assay for small molecule antagonists of peroxisome proliferator-activated receptor delta signaling (AID 588535; active means well fitted inhibition curve with a large enough effect in the signal ratio, with a control signal flat, not every such curve was filed as active; the % refers to the signal ratio;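 on max response: cells co-treated with a PPAR-delta agonist as stimulator during compound exposure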). The following applies: HEK293T PPARd-UAS-bla, beta-lactamase FRET ratio, 18 h; 460 nm channel. The gist of the method:
(§1)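 Reporter: UAS-bla under PPAR-delta response element, HEK293T host. Medium: 2% charcoal/dextran FBS. Dosing: titration, 18 hrs, 37 C. Detection: CCF4, 2 hrs RT, 405 ex/460 and 530 em.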

The target of assay [7] is Peroxisome proliferator-activated receptor delta (Homo sapiens) (UniProt Q03181). The description is as above. The following applies: HEK293T PPARd-UAS-bla, beta-lactamase FRET ratio, 18 h; series mostly up to 76.7 µM. The procedure, abridged: as §1
Assay [8] concerns the target Vitamin D3 receptor (Homo sapiens) (UniProt P11473). In words: qHTS assay for small molecule antagonists of vitamin D receptor signaling (AID 588541; calls by dose curve;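 further: receptor activated by calcitriol during compound treatment; on the % scale 0 is the no-effect control and ±100 the full control effect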). The settings on record: HEK293T VDR-UAS-bla, beta-lactamase ratio, antagonist mode; series mostly up to 76.7 µM. The procedure, abridged:
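VDR-UAS-bla HEK293T cells (2000/well, 2% charcoal-stripped FBS) were treated with titrated compounds plus 1-alpha,25-dihydroxyvitamin D3 (50 nM or 3 nM final) for 16 h at 37 C. CCF4 beta-lactamase fluorescence was read; Hill fits gave IC50.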

Assay [9] shares this target. In words: qHTS assay for small molecule agonists of vitamin D receptor signaling (AID 588543; calls by dose curve;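 further: 0% = DMSO basal and 100% = reference agonist control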). The following applies: HEK293T VDR-UAS-bla, beta-lactamase ratio, 16 h; series mostly up to 76.8 µM. The gist of the method: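 Measured: β-lactamase reporter activity (CCF4, 405 nm excitation, 460/530 nm emission) in HEK293T VDR-UAS-bla cells after 16 h compound exposure at 37 °C. Normalization against 50 nM 1α,25-dihydroxyvitamin D3 and DMSO; Hill-fit EC50.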

Assay [10] in a line: qHTS assay for small molecule agonists of the antioxidant response element (ARE) signaling pathway (AID 651741; active means well fitted activation curve with a large enough effect in the signal ratio; the % refers to the signal ratio; further: potency means the concentration at half of the fitted maximal effect; on activation: % of control where 0% means no effect). The settings on record: HepG2 ARE-bla reporter, beta-lactamase FRET ratio, 16 h; series mostly up to 96 µM. The gist of the method:
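Compounds in DMSO are pinned onto HepG2 ARE-bla cells (2,000/well) that were preincubated 5 h; plates stay 16 h at 37 C, then beta-lactamase activity is detected with LiveBLAzer B/G substrate by fluorescence.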

A short description of assay [11]: Cell Viability - BJ (AID 421; calls by dose curve;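 further: potency means the concentration at half of the fitted maximal effect; cells exposed to compound for 40 hours at 37 °C before readout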). The settings on record: BJ fibroblast viability, qHTS. The gist of the method: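 Cytotoxicity in human BJ foreskin fibroblasts is scored as loss of cellular ATP after a 40-hour exposure, measured by luciferase luminescence. Controls are DMSO and 100 uM tamoxifen.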
Assay [12] can be described thus: Cellular Toxicity (caspase-3) BJ (AID 658). The following applies: BJ fibroblasts, luminescence, normalized: DMSO 0%, staurosporine 100%; series mostly up to 91.7 µM. The gist of the method:
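Luminescent aminoluciferin-substrate cleavage reports caspase 3/7 activity in normal human BJ fibroblasts after 16 hr compound exposure at 37 °C. Normalized to DMSO (basal) and 10 uM staurosporine (100%); AC50 from Hill fit of concentration-response.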

Assay [13] in a line: Cellular Toxicity (caspase-3) H-4-II-E (AID 663).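 Further: cells exposed to compound for 16 hr before readout.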 The settings on record: H-4-II-E rat hepatoma, scaled: DMSO 0%, 100 µM tamoxifen 100%; series mostly up to 92.2 µM. The procedure, abridged: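 Luminescence from caspase-cleaved aminoluciferin substrate, read 20 min after reagent addition, reports caspase 3/7 activation in rat H-4-II-E cells after 16 hr compound exposure. Normalized to DMSO (basal) and 100 uM tamoxifen (100%); AC50 from Hill fits.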

Assay [14] can be described thus: Cellular Toxicity (caspase-3) Hek293 (AID 664).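 Further: cells exposed to compound for 16 h at 37 °C before readout.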 The settings on record: HEK293 caspase-3 activation, DMSO = 0%, 100 µM tamoxifen = 100%; series mostly up to 92.2 µM. The procedure, abridged:
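HEK293 cells in complete medium treated 16 h at 37 °C, then Caspase-Glo 3/7 luminescence read after 20 min at room temperature. Normalized to DMSO and 100 uM tamoxifen; AC50 from Hill fit of concentration-response.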

Assay [15] can be described thus: Cellular Toxicity (caspase-3) N2a (AID 665).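 Further: compound exposure lasted 16 h at 37 °C before readout.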 The settings on record: N2a cells, luminescence, normalized: DMSO 0%, 10 µM staurosporine 100%; at 92.2 µM (top of the series). The procedure, abridged: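 Mouse N2a neuroblastoma cells, 1500 per well, treated 16 h at 37 °C in complete medium; caspase-3/7 activity by Caspase-Glo luminescence after 1 h. Normalized to DMSO and 10 uM staurosporine; AC50 from Hill fits.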

Assay [16] in a line: Cell Viability - LYMP2-019 (AID 973).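 Further: cells exposed to compound for 24 h at 37 °C; 0% = DMSO alone and full effect = 92 µM tetraoctylammonium bromide; nearly all actives have a fitted effect of over 55% in size.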 The following applies: LYMP2-019 lymphoblastoid cell line viability; series mostly up to 92.2 µM. The gist of the method:
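Human lymphoblastoid LYMP2-019 cells (2500/well) preincubated 5 h at 37 C, then treated 24 h at 37 C in complete medium. Viability by CellTiter-Glo ATP luminescence after 30 min at room temperature; AC50 from Hill fits.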

Assay [17] in a line: Cellular Toxicity (caspase-3) Renal Proximal Tubule (AID 667).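 Further: cells exposed to compound for 16 hours at 37 °C before detection.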 The settings on record: renal proximal tubule cells; at 91.7 µM (top of the series), primary cells freshly taken from rat, solvent-only wells 0%, staurosporine 100% unless noted. The procedure, abridged: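 Caspase-Glo 3/7 read-out, rat primary kidney proximal tubule cells. Compound exposure 16 h, 37 °C; detection after 1 h at RT. Activity scaled to DMSO and 10 uM staurosporine.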

Assay [18] deals with Peroxisome proliferator-activated receptor gamma (Homo sapiens) (UniProt P37231). In words: qHTS assay for small molecule antagonists of peroxisome proliferator-activated receptor gamma signaling (AID 588537; active means well fitted inhibition curve with a large enough effect in the signal ratio, with a control signal flat, not every such curve was filed as active; the % refers to the signal ratio;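 further: reporter cells co-stimulated with 50 nM rosiglitazone agonist during compound treatment; % of control where 0% means no effect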). The following applies: HEK293 PPARg-UAS-bla, beta-lactamase ratio, antagonist mode; series mostly up to 76.8 µM. The gist of the method: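 We seeded GeneBLAzer HEK293 reporter cells at 3000 per well, allowed 6-6.5 h attachment at 37 C, then co-treated with test compound titrations and 50 nM rosiglitazone overnight (16 h). Inhibition was quantified from 460/530 nm emission ratios.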

A short description of assay [19]: Cell Viability - NIH 3T3 (AID 541).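 Further: plate controls were DMSO alone for no effect and tamoxifen positive control for full effect; nearly all actives have a fitted effect of over 25% in size.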 The settings on record: NIH 3T3 cell viability, qHTS; activity change, negative = cytotoxicity: at 92.2 µM (top of the series). The procedure, abridged:
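Mouse NIH 3T3 fibroblasts, 1000 cells/well, rested 5 hr at 37 °C, then exposed to compound for 40 hr at 37 °C in complete medium. Viability read as intracellular ATP by CellTiter-Glo luminescence; AC50 from Hill-equation fits of concentration-response data.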

Assay [20] can be described thus: Cell Viability - LYMP2-021 (AID 974).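 Further: compound exposure lasts 24 hours at 37 °C; on the % scale 0 is the no-effect control and ±100 the full control effect; nearly all actives have a fitted effect of over 55% in size.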 The following applies: LYMP2-021 lymphoblastoid cells viability; series mostly up to 92.2 µM. The procedure, abridged: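 Human lymphoblastoid LYMP2-021 cells, 2500/well in complete medium, treated 24 hours at 37 C. Intracellular ATP by CellTiter-Glo luminescence (30 min, RT); AC50 from Hill fits of concentration-response.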

Chain of Vitamin D3 receptor (Homo sapiens) (P11473 whole entry, looked up): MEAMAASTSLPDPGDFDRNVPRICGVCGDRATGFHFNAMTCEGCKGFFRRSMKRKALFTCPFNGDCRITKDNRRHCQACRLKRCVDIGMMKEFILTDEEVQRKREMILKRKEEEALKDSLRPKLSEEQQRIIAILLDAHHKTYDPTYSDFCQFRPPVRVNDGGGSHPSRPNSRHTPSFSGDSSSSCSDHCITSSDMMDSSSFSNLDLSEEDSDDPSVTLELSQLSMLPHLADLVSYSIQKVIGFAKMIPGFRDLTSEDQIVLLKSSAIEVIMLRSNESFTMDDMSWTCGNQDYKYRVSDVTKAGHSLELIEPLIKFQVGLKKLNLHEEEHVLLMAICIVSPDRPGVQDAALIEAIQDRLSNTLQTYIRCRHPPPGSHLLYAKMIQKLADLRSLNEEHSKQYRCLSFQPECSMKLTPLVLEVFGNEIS
Chain of Peroxisome proliferator-activated receptor gamma (Homo sapiens) (P37231 whole entry, looked up): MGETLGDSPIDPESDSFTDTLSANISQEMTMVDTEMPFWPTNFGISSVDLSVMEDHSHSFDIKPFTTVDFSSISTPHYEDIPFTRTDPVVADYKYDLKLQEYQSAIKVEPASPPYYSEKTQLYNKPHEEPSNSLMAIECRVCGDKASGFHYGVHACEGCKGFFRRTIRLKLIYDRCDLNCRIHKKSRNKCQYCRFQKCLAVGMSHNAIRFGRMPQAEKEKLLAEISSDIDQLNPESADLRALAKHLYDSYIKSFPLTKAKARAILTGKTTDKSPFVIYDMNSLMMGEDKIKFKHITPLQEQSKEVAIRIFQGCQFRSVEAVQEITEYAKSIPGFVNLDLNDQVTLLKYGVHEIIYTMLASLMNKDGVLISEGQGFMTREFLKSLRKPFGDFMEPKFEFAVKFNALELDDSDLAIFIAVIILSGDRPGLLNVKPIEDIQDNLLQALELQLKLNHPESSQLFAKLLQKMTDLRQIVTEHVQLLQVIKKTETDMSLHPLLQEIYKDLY
Chain of Bile acid receptor (Homo sapiens) (Q96RI1 whole entry, looked up): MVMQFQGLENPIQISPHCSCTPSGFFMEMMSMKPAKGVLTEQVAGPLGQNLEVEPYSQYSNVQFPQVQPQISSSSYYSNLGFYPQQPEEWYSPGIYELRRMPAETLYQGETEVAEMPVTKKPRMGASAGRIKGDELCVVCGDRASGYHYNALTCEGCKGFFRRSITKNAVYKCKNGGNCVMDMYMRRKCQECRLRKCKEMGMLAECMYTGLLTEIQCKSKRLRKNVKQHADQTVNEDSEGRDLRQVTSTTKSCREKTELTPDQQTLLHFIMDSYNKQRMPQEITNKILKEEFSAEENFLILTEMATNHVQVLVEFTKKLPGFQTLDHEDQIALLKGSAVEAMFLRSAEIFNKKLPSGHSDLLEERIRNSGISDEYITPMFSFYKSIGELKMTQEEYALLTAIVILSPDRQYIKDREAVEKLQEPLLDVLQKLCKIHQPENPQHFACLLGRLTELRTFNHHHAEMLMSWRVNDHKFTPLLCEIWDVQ
Chain of Peroxisome proliferator-activated receptor delta (Homo sapiens) (Q03181 whole entry, looked up): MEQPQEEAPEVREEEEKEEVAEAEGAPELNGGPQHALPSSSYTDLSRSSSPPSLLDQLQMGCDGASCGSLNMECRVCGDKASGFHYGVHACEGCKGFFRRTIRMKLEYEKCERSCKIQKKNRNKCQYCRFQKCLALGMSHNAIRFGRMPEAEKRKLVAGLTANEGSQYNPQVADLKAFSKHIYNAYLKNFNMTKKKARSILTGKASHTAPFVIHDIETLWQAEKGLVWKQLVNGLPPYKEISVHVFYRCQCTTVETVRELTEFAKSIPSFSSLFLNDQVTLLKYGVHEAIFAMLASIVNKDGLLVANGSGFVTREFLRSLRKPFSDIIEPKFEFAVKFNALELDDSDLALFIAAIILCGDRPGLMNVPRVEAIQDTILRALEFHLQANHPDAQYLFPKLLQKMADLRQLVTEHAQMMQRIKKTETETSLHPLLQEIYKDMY

On to `Nc1ccccc1Cl`, for which the Potency in assay [1] is > 92 µM (inactive). Besides, in assay [2], the caspase-3 activation was -0.675% (inactive). Moreover, the outcome in assay [3], in assay [5], in assay [8] and in assay [9] was inactive. Besides, the Potency result in assay [4], in [7] and in [10] was “inactive” each time. Moreover, in [6], the max response stood at 6.02%.
As for `CC(C)(C)OOC(C)(C)C`, the Potency in [11] is > 92 µM (inactive). For the same molecule, the values for the caspase-3 activation in assay [2] and in assay [15] were 0.243% (inactive) and 0.408% (inactive), respectively. For the same molecule, the outcome in assay [12], in [13], in assay [14] and in assay [5] was inactive. Moreover, the Potency result in [4], in assay [16], in assay [7] and in assay [10] was “inactive” in each case. Also, in assay [6], the max response is 29.5%.
As for `CCC[CH2][Sn]([Cl])([Cl])[Cl]`, the Potency in [11] is > 92 µM (inactive); in assay [1] it was > 92 µM (inactive); in [10] it was 13.3 µM (active). The molecule was classed as inactive in assay [13], in assay [14] and in [5]. For the same molecule, the caspase-3 activation in [17] was 6.84% (inactive). Besides, the Potency entry in assay [4], in assay [7] and in [18] was “inactive” each time. Besides, in assay [6], the max response is 31.1% and 8.78%.
Take `CC(C)(c1ccccc1)c1ccc(O)cc1`: the Potency in [11] is > 92 µM (inactive). In assay [19], the activity change, negative = cytotoxicity was -17.8% (inactive). The figures for the caspase-3 activation in [2] and in [15] were 11.6% (inactive) and 1.43% (inactive), respectively. The call in assay [13], in [5], in assay [8] and in assay [9] was inactive. In addition, the Potency result in assay [4], in assay [16], in assay [20] and in [7] was “inactive” throughout. In addition, the max response in assay [6] was 13%.
For the molecule `Cc1ccc2ccccc2c1`, the Potency in [1] is > 92 µM (inactive). The activity change, negative = cytotoxicity in [19] was -11.3% (inactive). The caspase-3 activation in assay [2] was 1.17% (inactive); in assay [15], -4.52% (inactive). Besides, the call in assay [13], in [14], in [5], in [8] and in [9] was inactive. Besides, the Potency entry in [16], in assay [7], in assay [18] and in assay [10] was “inactive” in each case. In assay [6], the max response amounted to 14.3%.
Regarding `c1ccc(-c2ccccc2)cc1`, the caspase-3 activation in [2] was 0.52% (inactive); in assay [15], -1.9% (inactive); in [17], -8.06% (inactive). The molecule was classed as inactive in assay [3], in assay [14] and in [5]. Further, the Potency entry in assay [16], in assay [20], in assay [7] and in [18] was “inactive” throughout. Also, the max response in [6] is -1.97% and 13.4%. Further, the Potency result in [10] was “inactive and 54.5 µM (active)”.
Turning to `Clc1nc(Cl)nc(Nc2ccccc2Cl)n1`, the molecule was classed as inactive in assay [12], in [13], in [8] and in [9]. In addition, in assay [15], the caspase-3 activation is 0.587% (inactive). The Potency result in [16], in [20] and in [18] was “inactive” in each case.
As to `CCOP(=S)(OCC)SCSC(C)(C)C`, the caspase-3 activation in assay [2] was -0.764% (inactive); in [17], -0.898% (inactive). Further, the outcome in assay [12], in assay [3], in assay [13], in [8] and in assay [9] was inactive. The Potency entry in assay [16], in assay [20], in assay [7], in assay [18] and in assay [10] was “inactive” each time. Moreover, the max response in assay [6] was 18.1% and -40.8%.
